# Results taken from PubChem BioAssay (NCATS).
# Records with an inconclusive call do not appear. Where a call stands in place of a potency, no number is given. Activity calls are given as the source filed them. The call rests on the fitted dose curve; in most records, active means well fitted curve in the direction sought with a large enough effect; inconclusive means small, poorly fitted or top-dose-only effect, or another doubt; inactive means no such curve, though single readings can be large; an effect the other way counts as inactive or inconclusive.
# How the values were obtained:
# [1] = Primary qHTS for inhibitors of nuclear receptor binding SET domain protein 2 (NSD2) in an isogenic RCH-ACV NSD2 p.E1099K mutant (9B) (AID 1645876)
# [2] = Primary qHTS for inhibitors of nuclear receptor binding SET domain protein 2 (NSD2) in an RCH-ACV wild type WT cells (2C) (AID 1645877)
# Further: nearly all actives have a fitted effect of over 70% in size.
# Potency means the concentration at half of the fitted maximal effect.
structure (smiles),measurement,setting,value
COc1cc(CCc2ccccc2)c(C(=O)O)c2c1CC(C(C)(C)O)O2 (configuration not stated),Potency,[1],inactive
same,Potency,[2],inactive
CC1=CCC2C(C)(CO)CCCC2(CO)C1CO (configuration not stated),Potency,[1],inactive
same,Potency,[2],inactive
COC(=O)C1(Cc2ccc(O)cc2)OC(=O)C(OC)=C1c1ccc(O)cc1 (configuration not stated),Potency,[1],inactive
same,Potency,[2],inactive
CC[C@H]1OC(=O)C[C@@H](O)[C@H](C)[C@@H](O[C@@H]2O[C@H](C)[C@@H](O)[C@H](N(C)C)[C@H]2O)[C@@H](CCN2C[C@H](C)C[C@H](C)C2)C[C@@H](C)C(=O)/C=C/C(C)=C/[C@@H]1CO[C@@H]1O[C@H](C)[C@@H](O)[C@@H](OC)[C@H]1OC,Potency,[1],inactive
same,Potency,[2],inactive
CC(=O)N1CCN(NC(=O)c2ccc(F)cc2)CC1,Potency,[1],inactive
same,Potency,[2],inactive
CCC(C)(O)C(O)C(=O)OCc1ccc(O[C@@H]2O[C@H](CO)[C@@H](O)[C@H](O)[C@H]2O)cc1 (some centres not stated),Potency,[1],inactive
same,Potency,[2],inactive
CC(=O)OC(CSC1CCC(=O)OC(C)CCC(=O)C1)C(=O)O (configuration not stated),Potency,[1],inactive
same,Potency,[2],inactive
CC1OC(OC2C(CO)OC(OCC3OC(OC(=O)C45CCC(C)(C)CC4C4=CCC6C7(C)CCC(OC8OC(C(=O)O)C(O)C(OC9OC(CO)C(O)C(O)C9O)C8O)C(C)(C)C7CCC6(C)C4(C)CC5)C(O)C(O)C3O)C(O)C2O)C(O)C(O)C1O (configuration not stated),"activity change, negative = viability loss",[1],0.172% [at 9.23 µM] (inactive)
same,"activity change, negative = cell killing",[2],-4.23% [at 9.23 µM] (inactive)
OC[C@H]1O[C@@H](OCCc2ccc(O)cc2)[C@H](O)[C@@H](O)[C@@H]1O,Potency,[1],inactive
same,Potency,[2],inactive
NC(=O)c1ccc(OCC2NC(=O)C3CCCN3C2=O)cc1 (configuration not stated),Potency,[1],inactive
same,Potency,[2],inactive
C/C=C1/[C@H](O[C@@H]2O[C@H](CO)[C@@H](O)[C@H](O)[C@H]2O)OC=C(C(=O)OC)[C@H]1CC(=O)O[C@@H]1O[C@H](CO)[C@@H](O)[C@H](O)[C@H]1O,Potency,[1],inactive
same,Potency,[2],inactive
CC1=CC[C@]2(C(=O)O[C@@H]3O[C@H](CO[C@@H]4O[C@H](CO)[C@@H](O[C@@H]5O[C@@H](C)[C@H](O)[C@@H](O)[C@H]5O)[C@H](O)[C@H]4O)[C@@H](O)[C@H](O)[C@H]3O)CC[C@]3(C)C(CCC4[C@@]5(C)C[C@@H](O)[C@H](O)[C@@](C)(CO)C5CC[C@]43C)C2C1C (some centres not stated),outcome,[1],inactive [at 9.23 µM]
same,outcome,[2],inactive [at 9.23 µM]
COc1cc2c(cc1O)C1(Cc3ccc4c(c3C1=O)OCO4)N(C)CC2 (configuration not stated),Potency,[1],inactive
same,Potency,[2],inactive
CC(=O)O[C@H]1[C@H](Oc2ccccc2COC(=O)C2(O)C=CCCC2=O)O[C@H](CO)[C@@H](O)[C@@H]1O (some centres not stated),Potency,[1],8.93 µM (active)
same,Potency,[2],7.09 µM (active)
CC1(C)C(O)CCC2(C)C1C(O)C=C1COC(=O)C12O (configuration not stated),Potency,[1],inactive
same,Potency,[2],inactive
COC(=O)[C@H](OC(C)=O)[C@H]1C(C)(C)C(=O)[C@H]2CC3=C4CC(=O)O[C@@H](c5ccoc5)[C@]4(C)CCC3[C@@]1(C)C2=O (some centres not stated),Potency,[1],inactive
same,Potency,[2],inactive
C=C1CC23CCC4[C@@](C)(CCC[C@@]4(C)C(=O)O)C2CCC1C3 (some centres not stated),Potency,[1],inactive
same,Potency,[2],inactive
CCOc1nc2cccc(C(=O)OCc3oc(=O)oc3C)c2n1Cc1ccc(-c2ccccc2-c2noc(O)n2)cc1,Potency,[1],inactive
same,Potency,[2],inactive
O=C1NCc2nc3ccccc3c(=O)n2C1Cc1c[nH]c2ccccc12 (configuration not stated),Potency,[1],inactive
same,Potency,[2],inactive
C=CC(C)(C)C12CC3C(=O)NC(Cc4cnc[nH]4)C(=O)N3C1Nc1ccccc12 (configuration not stated),Potency,[1],inactive
same,Potency,[2],inactive
CN(C)c1cccc(-c2c3c(=O)n(-c4ccccc4Cl)[nH]c3cc(=O)n2C)c1,Potency,[1],inactive
same,Potency,[2],inactive
CNC(=O)Nc1ccc(OC)c(NC(=O)NC(=O)c2cc(F)c(F)cc2Cl)c1,Potency,[1],inactive
same,Potency,[2],inactive
CC(C)(O)C1CCC2(C)C3C(O)C4C(C13)C42CO (configuration not stated),Potency,[1],inactive
same,Potency,[2],inactive
CC1(C)CCC[C@@]2(C)[C@H]1[C@H](O)C=C1COC(=O)[C@@]12O,Potency,[1],inactive
same,Potency,[2],inactive
COC(=O)CC1(O)C(=O)Nc2ccccc21 (configuration not stated),Potency,[1],inactive
same,Potency,[2],inactive
COc1cc(/C=C/C(=O)OC2[C@H](O)CC(O)(C(=O)O)C[C@H]2O)ccc1O (some centres not stated),Potency,[1],inactive
same,Potency,[2],inactive
Cc1cc(N2CCCCC2)nc2ccccc12,Potency,[1],inactive
same,Potency,[2],inactive
COC(=O)C1=C[C@@H](O)[C@@H](O)[C@H](O[C@@H]2O[C@H](COC(=O)/C=C/c3ccccc3)[C@@H](O)[C@H](O)[C@H]2O)C1,Potency,[1],inactive
same,Potency,[2],inactive
C=CC(C)(CC/C=C(\C)CC/C=C(\C)CC(O)/C=C(\C)C(=O)O)O[C@@H]1O[C@H](CO)[C@@H](O)[C@H](O)[C@H]1O[C@@H]1O[C@H](CO)[C@@H](O)[C@H](O)[C@H]1O (some centres not stated),Potency,[1],inactive
same,Potency,[2],inactive
COC(=O)C1=CO[C@@H](O[C@@H]2O[C@H](CO)[C@@H](O)[C@H](O)[C@H]2O)[C@@H]2[C@@H](C(=O)OC)[C@@H](O)C(O)[C@H]12 (some centres not stated),Potency,[1],inactive
same,Potency,[2],inactive
Cc1cc(O)cc(Oc2cc(C)c(C(=O)O)c(O)c2)c1,Potency,[1],inactive
same,Potency,[2],inactive
